# A number with no mark means an inactive call.
# What was measured:
# Assay in all cases: log2 ratio of Biotin-Ahx-Ub-VS probe labelling (fragment/DMSO); higher = less target engagement (more negative = stronger competition), active = hit call of the paper (q ≤ 0.05, log2 ratio ≤ -1)
# Conditions in all cases: compound concentration: 200 uM; treatment time: 3 h
# [1] = target: T1, USP42 (UniProt Q9H9J4)
# T1 sequence (whole entry): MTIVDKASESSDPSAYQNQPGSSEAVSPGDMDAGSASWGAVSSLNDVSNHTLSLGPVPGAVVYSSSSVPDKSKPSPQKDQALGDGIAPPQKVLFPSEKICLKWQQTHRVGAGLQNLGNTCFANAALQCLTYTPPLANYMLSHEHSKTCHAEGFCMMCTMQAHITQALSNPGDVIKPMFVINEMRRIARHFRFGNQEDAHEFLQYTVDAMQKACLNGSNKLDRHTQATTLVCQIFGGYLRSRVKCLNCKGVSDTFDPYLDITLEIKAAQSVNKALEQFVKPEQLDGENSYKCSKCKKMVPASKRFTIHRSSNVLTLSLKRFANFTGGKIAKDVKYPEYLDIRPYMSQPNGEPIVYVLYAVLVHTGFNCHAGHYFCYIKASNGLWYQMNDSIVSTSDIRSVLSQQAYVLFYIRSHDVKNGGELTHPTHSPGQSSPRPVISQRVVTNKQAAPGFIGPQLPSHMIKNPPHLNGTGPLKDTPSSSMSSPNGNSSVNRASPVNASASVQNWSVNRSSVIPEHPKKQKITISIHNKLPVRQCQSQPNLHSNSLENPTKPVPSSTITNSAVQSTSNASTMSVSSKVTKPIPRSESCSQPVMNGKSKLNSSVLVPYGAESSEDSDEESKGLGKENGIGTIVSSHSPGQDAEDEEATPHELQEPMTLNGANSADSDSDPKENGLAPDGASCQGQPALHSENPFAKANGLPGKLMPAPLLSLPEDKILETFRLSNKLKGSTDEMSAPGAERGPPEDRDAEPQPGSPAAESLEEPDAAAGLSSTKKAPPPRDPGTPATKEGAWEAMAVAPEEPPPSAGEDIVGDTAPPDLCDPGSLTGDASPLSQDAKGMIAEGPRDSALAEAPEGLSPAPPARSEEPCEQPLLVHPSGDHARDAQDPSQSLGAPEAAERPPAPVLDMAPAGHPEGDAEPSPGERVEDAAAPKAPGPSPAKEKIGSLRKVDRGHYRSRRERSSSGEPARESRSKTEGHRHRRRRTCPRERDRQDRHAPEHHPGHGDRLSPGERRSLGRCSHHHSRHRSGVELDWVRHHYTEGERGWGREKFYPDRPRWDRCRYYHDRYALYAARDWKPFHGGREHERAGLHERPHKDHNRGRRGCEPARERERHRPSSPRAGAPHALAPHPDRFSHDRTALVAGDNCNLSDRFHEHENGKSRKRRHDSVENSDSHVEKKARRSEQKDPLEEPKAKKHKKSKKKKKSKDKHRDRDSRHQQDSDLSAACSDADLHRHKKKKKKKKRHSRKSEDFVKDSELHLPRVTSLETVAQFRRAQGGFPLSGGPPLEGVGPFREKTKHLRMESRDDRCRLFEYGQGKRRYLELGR
# In short: (§1)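 Using Biotin-Ahx-Ub-VS at 0.5 µM final for 1 h, DUBs were labelled in HEK293T lysate (495 µg per sample) that had first been treated in triplicate with fragment at 200 µM or vehicle for 3 h. NeutrAvidin enrichment, LysC and trypsin digestion and diaPASEF LC-MS/MS followed. Spectronaut label-free quantities were global-median-normalised. Values are average log2 fragment/vehicle ratios by unpaired t-test, using proteins with ≥2 unique peptides.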
# [2] = target: USP46 (UniProt P62068)
# Sequence of USP46 (P62068 whole entry): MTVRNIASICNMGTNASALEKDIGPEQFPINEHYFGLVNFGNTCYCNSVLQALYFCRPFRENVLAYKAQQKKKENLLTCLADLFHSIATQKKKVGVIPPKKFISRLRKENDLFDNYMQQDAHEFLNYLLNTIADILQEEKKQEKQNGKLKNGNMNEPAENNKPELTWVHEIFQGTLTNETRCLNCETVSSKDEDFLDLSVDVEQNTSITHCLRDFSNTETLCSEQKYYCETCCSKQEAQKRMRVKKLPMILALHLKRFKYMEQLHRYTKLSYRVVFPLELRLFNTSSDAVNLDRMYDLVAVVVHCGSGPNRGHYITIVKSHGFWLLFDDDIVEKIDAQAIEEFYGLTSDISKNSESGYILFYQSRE
# In short: as §1
# [3] = target: T2, USP47 (UniProt Q96K76)
# T2 sequence (whole entry): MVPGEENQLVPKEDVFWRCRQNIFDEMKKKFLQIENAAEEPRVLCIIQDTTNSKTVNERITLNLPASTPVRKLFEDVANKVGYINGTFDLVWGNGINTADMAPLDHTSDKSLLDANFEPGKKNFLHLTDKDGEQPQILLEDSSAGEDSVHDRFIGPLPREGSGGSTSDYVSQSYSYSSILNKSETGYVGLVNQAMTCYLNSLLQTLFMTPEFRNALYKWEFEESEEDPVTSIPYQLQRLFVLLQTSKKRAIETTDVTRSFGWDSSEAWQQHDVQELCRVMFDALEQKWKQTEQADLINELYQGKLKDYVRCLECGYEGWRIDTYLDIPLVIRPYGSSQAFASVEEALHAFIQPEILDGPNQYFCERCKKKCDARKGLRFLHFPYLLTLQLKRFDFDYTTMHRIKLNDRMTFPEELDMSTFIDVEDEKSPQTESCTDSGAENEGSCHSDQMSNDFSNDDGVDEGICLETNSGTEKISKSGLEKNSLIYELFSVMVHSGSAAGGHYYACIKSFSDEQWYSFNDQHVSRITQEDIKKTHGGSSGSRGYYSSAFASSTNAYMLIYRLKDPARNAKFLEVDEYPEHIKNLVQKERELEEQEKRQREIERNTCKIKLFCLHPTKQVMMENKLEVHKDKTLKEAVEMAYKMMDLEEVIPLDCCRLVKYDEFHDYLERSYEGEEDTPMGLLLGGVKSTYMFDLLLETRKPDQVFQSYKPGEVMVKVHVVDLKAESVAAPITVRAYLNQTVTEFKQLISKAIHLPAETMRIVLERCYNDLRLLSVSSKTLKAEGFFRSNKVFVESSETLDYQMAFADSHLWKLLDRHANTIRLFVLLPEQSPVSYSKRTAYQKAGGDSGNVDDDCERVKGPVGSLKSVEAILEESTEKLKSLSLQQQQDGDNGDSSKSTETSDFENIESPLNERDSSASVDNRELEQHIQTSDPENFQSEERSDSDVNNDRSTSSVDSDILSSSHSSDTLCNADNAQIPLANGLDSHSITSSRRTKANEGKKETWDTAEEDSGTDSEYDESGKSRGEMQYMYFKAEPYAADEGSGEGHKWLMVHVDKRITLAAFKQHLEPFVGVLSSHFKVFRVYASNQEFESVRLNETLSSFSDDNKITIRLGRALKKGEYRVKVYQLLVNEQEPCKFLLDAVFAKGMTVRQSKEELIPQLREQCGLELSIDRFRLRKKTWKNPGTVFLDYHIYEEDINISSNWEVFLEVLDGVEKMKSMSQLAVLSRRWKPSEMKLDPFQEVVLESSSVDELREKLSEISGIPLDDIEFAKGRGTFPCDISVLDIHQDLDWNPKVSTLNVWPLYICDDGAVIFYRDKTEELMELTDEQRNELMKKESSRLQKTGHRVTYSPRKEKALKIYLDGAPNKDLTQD
# In short: as §1
# [4] = target: T3, USP48 (UniProt Q86UV5)
# T3 sequence (whole entry): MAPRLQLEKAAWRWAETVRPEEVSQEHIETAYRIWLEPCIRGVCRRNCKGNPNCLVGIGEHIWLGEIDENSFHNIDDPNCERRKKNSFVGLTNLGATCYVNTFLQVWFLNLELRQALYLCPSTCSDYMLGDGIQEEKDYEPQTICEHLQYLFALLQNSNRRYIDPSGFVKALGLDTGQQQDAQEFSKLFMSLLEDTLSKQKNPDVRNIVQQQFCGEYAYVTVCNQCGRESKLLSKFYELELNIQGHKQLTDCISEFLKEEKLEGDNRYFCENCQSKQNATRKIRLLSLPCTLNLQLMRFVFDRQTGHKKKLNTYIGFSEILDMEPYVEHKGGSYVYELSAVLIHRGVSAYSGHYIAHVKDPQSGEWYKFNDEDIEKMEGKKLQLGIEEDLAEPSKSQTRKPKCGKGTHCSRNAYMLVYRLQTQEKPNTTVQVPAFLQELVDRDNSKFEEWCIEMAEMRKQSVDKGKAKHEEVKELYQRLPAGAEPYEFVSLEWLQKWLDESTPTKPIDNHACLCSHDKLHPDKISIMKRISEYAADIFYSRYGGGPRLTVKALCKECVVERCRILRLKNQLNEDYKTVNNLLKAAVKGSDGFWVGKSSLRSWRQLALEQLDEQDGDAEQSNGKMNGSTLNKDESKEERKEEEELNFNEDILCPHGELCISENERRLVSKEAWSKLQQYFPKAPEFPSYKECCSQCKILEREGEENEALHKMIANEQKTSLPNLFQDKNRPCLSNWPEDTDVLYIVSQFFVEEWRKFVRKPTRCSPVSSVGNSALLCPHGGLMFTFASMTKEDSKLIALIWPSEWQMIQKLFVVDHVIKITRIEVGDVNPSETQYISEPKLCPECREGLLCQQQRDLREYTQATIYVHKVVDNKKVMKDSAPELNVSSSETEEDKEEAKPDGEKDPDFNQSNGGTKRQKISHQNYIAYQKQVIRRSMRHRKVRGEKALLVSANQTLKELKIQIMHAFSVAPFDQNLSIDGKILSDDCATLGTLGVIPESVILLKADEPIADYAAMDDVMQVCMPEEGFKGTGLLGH
# In short: as §1
# [5] = target: T4, USP5 (UniProt P45974)
# T4 sequence (whole entry): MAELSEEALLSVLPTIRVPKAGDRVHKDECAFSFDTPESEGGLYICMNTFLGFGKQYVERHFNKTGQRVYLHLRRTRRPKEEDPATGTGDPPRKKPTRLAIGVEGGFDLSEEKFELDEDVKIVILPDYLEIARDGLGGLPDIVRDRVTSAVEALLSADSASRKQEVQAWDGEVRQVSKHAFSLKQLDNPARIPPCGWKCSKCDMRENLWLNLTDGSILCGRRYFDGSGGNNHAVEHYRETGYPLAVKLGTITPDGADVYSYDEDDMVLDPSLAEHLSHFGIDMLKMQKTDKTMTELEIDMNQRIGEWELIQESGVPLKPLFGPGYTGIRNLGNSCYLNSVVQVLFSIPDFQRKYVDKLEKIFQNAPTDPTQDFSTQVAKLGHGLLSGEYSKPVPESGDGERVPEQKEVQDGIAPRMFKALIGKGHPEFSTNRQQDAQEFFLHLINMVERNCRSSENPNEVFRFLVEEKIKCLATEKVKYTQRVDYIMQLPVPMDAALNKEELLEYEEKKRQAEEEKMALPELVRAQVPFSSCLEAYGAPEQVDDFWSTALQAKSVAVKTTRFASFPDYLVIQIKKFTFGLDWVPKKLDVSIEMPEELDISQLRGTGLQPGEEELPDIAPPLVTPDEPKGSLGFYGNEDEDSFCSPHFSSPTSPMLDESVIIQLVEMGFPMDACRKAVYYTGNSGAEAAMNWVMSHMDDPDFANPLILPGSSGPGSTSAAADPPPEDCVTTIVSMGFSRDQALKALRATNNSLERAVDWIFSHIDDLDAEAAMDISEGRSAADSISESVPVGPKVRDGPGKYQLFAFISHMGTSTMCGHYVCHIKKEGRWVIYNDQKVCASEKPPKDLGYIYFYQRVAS
# In short: as §1
# [6] = target: USP54 (UniProt Q70EL1)
# Sequence of USP54 (Q70EL1 whole entry): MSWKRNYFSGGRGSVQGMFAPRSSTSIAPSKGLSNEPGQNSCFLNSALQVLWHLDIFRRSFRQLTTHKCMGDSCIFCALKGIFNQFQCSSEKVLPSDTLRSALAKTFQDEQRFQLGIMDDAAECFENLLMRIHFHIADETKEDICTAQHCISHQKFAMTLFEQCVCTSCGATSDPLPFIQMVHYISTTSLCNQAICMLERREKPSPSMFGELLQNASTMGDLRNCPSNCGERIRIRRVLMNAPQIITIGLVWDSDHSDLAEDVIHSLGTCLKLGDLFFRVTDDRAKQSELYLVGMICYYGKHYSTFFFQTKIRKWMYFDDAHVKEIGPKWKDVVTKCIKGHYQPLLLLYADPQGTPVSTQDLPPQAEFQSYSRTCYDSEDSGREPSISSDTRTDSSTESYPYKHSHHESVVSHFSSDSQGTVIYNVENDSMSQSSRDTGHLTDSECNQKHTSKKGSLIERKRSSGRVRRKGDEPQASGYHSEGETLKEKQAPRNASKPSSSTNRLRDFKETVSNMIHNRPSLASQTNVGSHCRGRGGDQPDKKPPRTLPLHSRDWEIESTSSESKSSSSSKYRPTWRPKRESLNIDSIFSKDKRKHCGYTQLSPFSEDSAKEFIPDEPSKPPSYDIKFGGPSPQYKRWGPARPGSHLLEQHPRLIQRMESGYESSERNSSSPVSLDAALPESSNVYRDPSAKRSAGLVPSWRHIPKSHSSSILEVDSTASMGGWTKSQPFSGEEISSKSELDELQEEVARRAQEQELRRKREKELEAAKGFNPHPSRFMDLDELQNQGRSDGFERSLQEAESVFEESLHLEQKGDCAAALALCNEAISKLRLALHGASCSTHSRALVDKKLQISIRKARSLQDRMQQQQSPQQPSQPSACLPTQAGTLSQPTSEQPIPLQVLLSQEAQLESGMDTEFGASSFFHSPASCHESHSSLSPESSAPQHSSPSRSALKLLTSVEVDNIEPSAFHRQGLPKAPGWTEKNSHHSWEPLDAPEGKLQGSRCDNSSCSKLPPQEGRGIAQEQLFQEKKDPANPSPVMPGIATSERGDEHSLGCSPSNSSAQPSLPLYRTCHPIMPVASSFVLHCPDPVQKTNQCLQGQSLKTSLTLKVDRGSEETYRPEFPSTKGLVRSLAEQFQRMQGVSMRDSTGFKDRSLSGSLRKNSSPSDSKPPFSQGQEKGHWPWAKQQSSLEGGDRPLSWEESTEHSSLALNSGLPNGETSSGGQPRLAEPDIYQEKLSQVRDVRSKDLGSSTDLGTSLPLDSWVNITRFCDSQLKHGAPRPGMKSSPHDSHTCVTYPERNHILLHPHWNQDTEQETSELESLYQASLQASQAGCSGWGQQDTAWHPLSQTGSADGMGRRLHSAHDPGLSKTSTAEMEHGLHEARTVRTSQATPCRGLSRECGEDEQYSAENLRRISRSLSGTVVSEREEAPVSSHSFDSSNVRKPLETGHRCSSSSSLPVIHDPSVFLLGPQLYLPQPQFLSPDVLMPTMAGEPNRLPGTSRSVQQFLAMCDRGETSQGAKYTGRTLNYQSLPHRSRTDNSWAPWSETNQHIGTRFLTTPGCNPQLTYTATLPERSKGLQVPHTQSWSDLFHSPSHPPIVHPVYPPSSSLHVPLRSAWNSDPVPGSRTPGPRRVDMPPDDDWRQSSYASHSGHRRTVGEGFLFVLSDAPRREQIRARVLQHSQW
# In short: as §1
# [7] = target: USP7 (UniProt Q93009)
# Sequence of USP7 (Q93009 whole entry, looked up): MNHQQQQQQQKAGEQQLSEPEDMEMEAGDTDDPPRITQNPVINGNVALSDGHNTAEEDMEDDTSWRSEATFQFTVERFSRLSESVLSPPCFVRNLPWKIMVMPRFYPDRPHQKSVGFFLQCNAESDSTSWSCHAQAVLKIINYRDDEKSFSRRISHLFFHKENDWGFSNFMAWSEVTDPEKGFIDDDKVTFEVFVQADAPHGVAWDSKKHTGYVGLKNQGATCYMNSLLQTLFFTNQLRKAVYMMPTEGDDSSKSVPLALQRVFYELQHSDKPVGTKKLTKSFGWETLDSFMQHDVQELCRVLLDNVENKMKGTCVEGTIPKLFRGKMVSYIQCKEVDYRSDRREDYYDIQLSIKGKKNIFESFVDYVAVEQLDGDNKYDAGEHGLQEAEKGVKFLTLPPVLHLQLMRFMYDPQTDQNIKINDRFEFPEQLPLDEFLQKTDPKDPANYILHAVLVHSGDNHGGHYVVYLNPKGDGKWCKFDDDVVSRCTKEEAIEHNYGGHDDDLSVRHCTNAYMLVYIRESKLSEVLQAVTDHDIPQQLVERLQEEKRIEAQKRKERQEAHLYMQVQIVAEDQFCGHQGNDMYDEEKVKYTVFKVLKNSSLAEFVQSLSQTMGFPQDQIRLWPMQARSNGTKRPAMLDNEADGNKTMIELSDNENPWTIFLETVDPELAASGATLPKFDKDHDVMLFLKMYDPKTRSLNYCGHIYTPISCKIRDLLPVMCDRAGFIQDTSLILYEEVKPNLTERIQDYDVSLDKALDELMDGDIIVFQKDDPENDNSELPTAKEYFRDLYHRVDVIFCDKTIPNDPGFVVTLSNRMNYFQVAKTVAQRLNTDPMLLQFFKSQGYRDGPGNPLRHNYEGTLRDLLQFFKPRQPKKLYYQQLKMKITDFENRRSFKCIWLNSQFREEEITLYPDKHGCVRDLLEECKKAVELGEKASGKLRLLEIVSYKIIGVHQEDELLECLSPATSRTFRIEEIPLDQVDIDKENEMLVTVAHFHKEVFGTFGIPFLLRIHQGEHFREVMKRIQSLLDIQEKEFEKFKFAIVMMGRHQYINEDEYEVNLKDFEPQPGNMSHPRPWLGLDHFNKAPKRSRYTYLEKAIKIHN
# In short: as §1
# [8] = target: T5, USP8 (UniProt P40818)
# T5 sequence (whole entry): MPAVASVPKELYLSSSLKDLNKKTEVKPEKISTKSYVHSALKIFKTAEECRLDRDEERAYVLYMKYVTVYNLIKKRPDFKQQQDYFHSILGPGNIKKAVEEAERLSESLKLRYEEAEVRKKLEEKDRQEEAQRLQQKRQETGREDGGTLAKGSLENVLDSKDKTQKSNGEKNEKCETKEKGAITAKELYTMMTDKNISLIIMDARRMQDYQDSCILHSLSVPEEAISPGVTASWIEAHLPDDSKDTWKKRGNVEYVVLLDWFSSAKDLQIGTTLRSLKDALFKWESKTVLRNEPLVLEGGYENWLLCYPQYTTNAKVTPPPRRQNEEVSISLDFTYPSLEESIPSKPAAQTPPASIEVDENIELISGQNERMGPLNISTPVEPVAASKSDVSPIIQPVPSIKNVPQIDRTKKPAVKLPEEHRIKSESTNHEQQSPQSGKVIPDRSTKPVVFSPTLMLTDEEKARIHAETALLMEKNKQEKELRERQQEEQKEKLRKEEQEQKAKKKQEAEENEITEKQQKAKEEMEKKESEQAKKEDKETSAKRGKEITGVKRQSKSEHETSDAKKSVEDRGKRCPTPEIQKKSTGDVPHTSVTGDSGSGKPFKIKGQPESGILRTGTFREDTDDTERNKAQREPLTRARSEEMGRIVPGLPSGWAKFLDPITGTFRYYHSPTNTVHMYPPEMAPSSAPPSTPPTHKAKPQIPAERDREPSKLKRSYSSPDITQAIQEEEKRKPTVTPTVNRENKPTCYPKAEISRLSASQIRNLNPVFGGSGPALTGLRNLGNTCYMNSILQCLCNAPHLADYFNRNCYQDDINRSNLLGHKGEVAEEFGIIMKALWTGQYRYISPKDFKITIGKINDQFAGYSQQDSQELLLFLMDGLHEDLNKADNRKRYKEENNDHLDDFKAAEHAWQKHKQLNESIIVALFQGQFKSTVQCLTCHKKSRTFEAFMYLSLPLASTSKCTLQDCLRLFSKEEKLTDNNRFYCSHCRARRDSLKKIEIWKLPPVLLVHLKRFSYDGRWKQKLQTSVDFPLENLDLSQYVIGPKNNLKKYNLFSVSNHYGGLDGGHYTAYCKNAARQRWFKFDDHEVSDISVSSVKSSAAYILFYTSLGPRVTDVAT
# In short: as §1
structure (smiles),measurement,setting,value
O=C(CCl)N1CCc2nc[nH]c2C1c1ccc(Cl)cc1 (stereo not drawn),log2 ratio of Biotin-Ahx-Ub-VS probe labelling,[1],-0.0471
same,log2 ratio of Biotin-Ahx-Ub-VS probe labelling,[2],-0.363
same,log2 ratio of Biotin-Ahx-Ub-VS probe labelling,[3],-0.614
same,log2 ratio of Biotin-Ahx-Ub-VS probe labelling,[4],-1.05 (active)
same,log2 ratio of Biotin-Ahx-Ub-VS probe labelling,[5],-0.146
same,log2 ratio of Biotin-Ahx-Ub-VS probe labelling,[6],0.015
same,log2 ratio of Biotin-Ahx-Ub-VS probe labelling,[7],-1.31 (active)
same,log2 ratio of Biotin-Ahx-Ub-VS probe labelling,[8],0.126
